Data reported in the supplement of paper PMC4166925.
± gives the standard deviation of the averaged measurements. In all, about 33,000 sequences were measured (“E-score (dimensionless, -0.5 to 0.5)”: median about -0.049, highest 2% from about 0.37 on). The full list was thinned out, with the highest values kept by preference.

system: T1, PmTbr T-box DNA-binding domain (GST fusion); experiment: PBM E-score of 8-mer (E-score (dimensionless, -0.5 to 0.5)); Tbr is Tbrain of the sea star Patiria miniata (Pm) or the sea urchin Strongylocentrotus purpuratus (Sp); higher = stronger binding preference; details: the construct has about 5 more residues each side
T1 sequence: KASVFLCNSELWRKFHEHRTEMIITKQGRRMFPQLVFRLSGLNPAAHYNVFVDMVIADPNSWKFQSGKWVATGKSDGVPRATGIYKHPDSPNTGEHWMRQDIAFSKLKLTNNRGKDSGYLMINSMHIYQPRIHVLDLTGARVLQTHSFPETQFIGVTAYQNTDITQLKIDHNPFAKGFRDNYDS
Experimental: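 Universal protein-binding microarray (Agilent AMADID 016060, 60-bp probes with a 35-bp variable region) incubated with 200 nM GST-fused Patiria miniata Tbr T-box DNA-binding domain (residues 272-466) in PBS pH 7.5. Scored for every ungapped 8-mer (given with its reverse complement) by the Universal PBM Analysis Suite as E-score (modified Wilcoxon-Mann-Whitney enrichment, range -0.5 to 0.5; >0.45 counts as bound) and Z-score of median probe intensity. Two replicate arrays (datasets 1 and 2).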
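Also: 200 nM protein in PBS on universal arrays averaged over duplicate arrays.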

| Sequence | PBM E-score of 8-mer |
| --- | --- |
| AACTTGTC | 0.34353 ± 0.00012 |
| AGCCACGC | -0.0441 ± 0.025 |
| ACGTGTTA | 0.442 ± 0.015 |
| CCACCCCG | 0.235 ± 0.033 |
| AACACTGA | 0.182 ± 0.069 |
| AGCGCGAA | 0.392 ± 0.014 |
| CCCATTTA | 0.0289 ± 0.005 |
| CCATTAAC | 0.0966 ± 0.0036 |
| CGCGAAAG | 0.3697 ± 0.0008 |
| GCAGGTCA | 0.103 ± 0.027 |
| CGTCACCA | 0.27 ± 0.054 |
| CTCTGAGC | -0.0449 ± 0.047 |
| AGGACCAC | -0.253 ± 0.12 |
| GTATCTCA | 0.138 ± 0.024 |
| CGGAAAAA | -0.0583 ± 0.12 |
| GGCTGGAA | -0.127 ± 0.064 |
| GATGGCGA | 0.1142 ± 0.00067 |
| ACACCTCT | 0.48594 ± 0.00022 |
| CGAGTTAG | -0.0558 ± 0.052 |
| CTGTTACA | 0.197 ± 0.0076 |
| ACTTGCGA | 0.386 ± 0.006 |
| TAGGTGCA | 0.22 ± 0.024 |
| CTGTCATA | 0.151 ± 0.011 |
| AAAGTGCG | 0.315 ± 0.013 |
| CACCTTCG | 0.431 ± 0.02 |

| Sequence | PBM E-score of 8-mer |
| --- | --- |
| GCTATCTA | -0.0532 ± 0.092 |
| CTCTAACC | -0.103 ± 0.089 |
| CGTGTAGA | 0.0938 ± 0.0091 |
| ATAACACA | 0.3597 ± 0.0034 |
| CGCGAACC | 0.328 ± 0.0044 |
| TCACACAA | 0.414 ± 0.015 |
| AGGTGAGC | 0.303 ± 0.042 |
| CATTTTGC | -0.00766 ± 0.017 |
| CAGTACCA | -0.0345 ± 0.056 |
| GGGTGGGA | 0.237 ± 0.011 |
| GAAGGTGC | 0.439 ± 0.012 |
| GAATCATA | 0.0757 ± 0.097 |
| ACTGATCG | -0.0574 ± 0.0033 |
| GATTACGA | -0.00232 ± 0.07 |
| TACGCACA | -0.0799 ± 0.0095 |
| TAGTGCAA | 0.267 ± 0.055 |
| AATGGTCG | -0.249 ± 0.14 |
| TACCTACA | -0.2971 ± 0.00036 |
| CACCTAAC | 0.408 ± 0.028 |
| GCTTGCCC | -0.245 ± 0.0072 |
| GAACACCA | 0.0994 ± 0.0056 |
| GGGCACCA | -0.125 ± 0.059 |
| ATGTTGGA | -0.0683 ± 0.0083 |
| GCTGTCAA | 0.323 ± 0.014 |
| AGTGCTAC | 0.276 ± 0.031 |

| Sequence | PBM E-score of 8-mer |
| --- | --- |
| CACTTCAG | 0.255 ± 0.025 |
| CTGTAGCA | -0.0144 ± 0.079 |
| ACACTTTC | 0.408 ± 0.0072 |
| ATAGCTAG | -0.0742 ± 0.12 |
| GAGCGCAC | -0.0637 ± 0.099 |
| ACCTGTGA | 0.4002 ± 0.002 |
| AAGTGTTG | 0.437 ± 0.006 |
| CAGTTTAA | -0.0321 ± 0.037 |
| CCCACATA | -0.214 ± 0.08 |
| TGACCTAA | -0.228 ± 0.013 |
| ATTGGCGA | 0.156 ± 0.027 |
| CGCAGGCC | -0.171 ± 0.036 |
| GATTCACC | -0.167 ± 0.0053 |
| AATCGCTG | -0.0604 ± 0.024 |
| ATCTCACC | 0.409 ± 0.0061 |
| GATATAAC | 0.115 ± 0.0035 |
| GTGCTTGA | 0.00432 ± 0.026 |
| GCTACGAC | 0.00882 ± 0.05 |
| GGCATTAC | -0.165 ± 0.0079 |
| CACACTCC | 0.402 ± 0.016 |
| ACAGGTTA | 0.252 ± 0.022 |
| CTTTGCTC | -0.0392 ± 0.02 |
| GACCTGAC | -0.0852 ± 0.017 |
| CCACCACA | 0.117 ± 0.02 |
| AATAGGTA | -0.0644 ± 0.018 |

| Sequence | PBM E-score of 8-mer |
| --- | --- |
| ATTATGCG | -0.162 ± 0.031 |
| AGTATGCG | -0.0996 ± 0.096 |
| AGGCGAGC | -0.25 ± 0.068 |
| TCCTCACA | 0.3327 ± 0.0011 |
| TATGTGAA | 0.11 ± 0.1 |
| ATGTCCGG | -0.174 ± 0.071 |
| CCCACTCC | -0.0608 ± 0.036 |
| ATCGACAC | 0.398 ± 0.025 |
| CAGTGCGC | -0.0646 ± 0.032 |
| TGTTTGAA | 0.112 ± 0.0038 |
| AAGTGCGG | 0.247 ± 0.0065 |
| ATAACGCC | 0.237 ± 0.023 |
| GATGTGAC | 0.308 ± 0.017 |
| CCCACCAA | -0.112 ± 0.048 |
| CTCACGCC | 0.3929 ± 0.00041 |
| TCTCACCA | 0.372 ± 0.011 |
| GAGTGCCA | 0.242 ± 0.0057 |
| TAACCTCA | -0.152 ± 0.0019 |
| TCAAGAAA | -0.17 ± 0.11 |
| CCAACACC | 0.443 ± 0.011 |
| GATATCTA | -0.117 ± 0.025 |
| ACACACCT | 0.445 ± 0.0069 |
| GATGTCAC | 0.304 ± 0.0034 |
| AAGTGGGG | 0.189 ± 0.07 |
| ATTATCCG | -0.0296 ± 0.042 |

| Sequence | PBM E-score of 8-mer |
| --- | --- |
| ACAAGTGC | 0.249 ± 0.005 |
| AGGTGGCC | 0.0319 ± 0.077 |
| ACACTTTG | 0.404 ± 0.014 |
| ACACATCT | 0.325 ± 0.019 |
| AGCGTTGA | 0.102 ± 0.055 |
| ACACTTCG | 0.427 ± 0.0093 |
| CCGCACCA | 0.187 ± 0.0087 |
| ACGTGAAC | 0.112 ± 0.051 |
| CGATAAGC | 0.124 ± 0.049 |
| CTAAGTGA | 0.225 ± 0.032 |
| ACACGTGG | 0.307 ± 0.022 |
| GACACCCC | 0.409 ± 0.031 |
| CGAGTGTC | 0.294 ± 0.018 |
| GCGTTAAC | 0.275 ± 0.056 |
| CCGCGAAC | 0.271 ± 0.036 |
| TGCCCACA | -0.0968 ± 0.015 |
| GGTGACAA | 0.47312 ± 1.4e-05 |
| AGGCGACG | 0.268 ± 0.0026 |
| TCCTTAGA | -0.289 ± 0.043 |
| CCCAAGCC | -0.228 ± 0.037 |
| ACTGAAAC | -0.0158 ± 0.016 |
| GTAGGTTA | -0.189 ± 0.025 |
| ATTCTCAC | 0.435 ± 0.017 |
| GTGCGAAA | 0.4814 ± 0.0014 |
| CAAATACA | -0.164 ± 0.0057 |

| Sequence | PBM E-score of 8-mer |
| --- | --- |
| AGACACCC | 0.259 ± 0.023 |
| CCTAACAA | 0.184 ± 0.055 |
| ACACATTC | 0.387 ± 0.016 |
| AGGTGCCG | 0.439 ± 0.0092 |
| CAACTGAG | 0.0533 ± 0.042 |
| AAGAACCC | -0.192 ± 0.042 |
| GACACCCA | 0.388 ± 0.032 |
| CAACACCC | 0.444 ± 0.015 |
| GACGCGAA | 0.126 ± 0.066 |
| GGGTGCAA | 0.31 ± 0.0046 |
| AGGTGTTG | 0.4891 ± 0.0019 |
| ACTTTTCT | 0.0687 ± 0.099 |
| ACCCCCCT | -0.152 ± 0.11 |
| GTGATAAA | 0.339 ± 0.07 |
| GCACCTAA | 0.373 ± 0.016 |
| ACTGTTAA | 0.21 ± 0.045 |
| AGCCCCAG | -0.138 ± 0.057 |
| ATACTTCC | 0.0697 ± 0.018 |
| TTGGGAAA | -0.102 ± 0.057 |
| GGCGTCAA | 0.4094 ± 0.001 |
| ACAGATAC | -0.0952 ± 0.059 |
| AATCACCT | 0.311 ± 0.017 |
| AATTCACG | 0.365 ± 0.0071 |
| CACCGTCC | 0.0123 ± 0.0021 |
| GATACAGC | -0.197 ± 0.018 |

| Sequence | PBM E-score of 8-mer |
| --- | --- |
| ACAACAAT | 0.109 ± 0.024 |
| CCGGCTGC | -0.125 ± 0.1 |
| CGATCTAG | 0.025 ± 0.0082 |
| AAGAAGTC | 0.0125 ± 0.0032 |
| ACGCAATC | -0.12 ± 0.013 |
| TAGCGCGA | 0.3803 ± 0.0017 |
| TAGGGCCA | -0.155 ± 0.032 |
| CAATCATA | -0.102 ± 0.056 |
| CAGCATAC | -0.00656 ± 0.045 |
| ACCAACTA | -0.0247 ± 0.12 |
| GGCACCGA | -0.0859 ± 0.03 |
| GTAGTGCA | -0.21 ± 0.062 |
| GGTCACAA | 0.212 ± 0.048 |
| GTGTTACA | 0.386 ± 0.013 |
| CACACTTC | 0.445 ± 0.005 |
| TTGTTAAA | 0.199 ± 0.035 |
| AGATAGTC | -0.0975 ± 0.03 |
| AATGGCGA | 0.163 ± 0.021 |
| GCACAGGA | -0.162 ± 0.05 |
| ATCACAGC | 0.211 ± 0.024 |
| ATACCTGC | 0.0129 ± 0.047 |
| AGGCCTGG | -0.293 ± 0.041 |
